A selection: hits, their analogues and other compounds. The true share with any hit is near 2.9%.
Nrf2 ARE act = Nrf2 pathway activation | AREc32 ARE-luciferase reporter (MCF7-derived line), luminescence, 24 h | Potency, µM (series often up to 46.1 µM), without a hit: top-dose activation, usual class: activators | actives 0.31% (n = 410,000); note: % of control where 0% means no effect; nearly all actives have a fitted effect of over 65% in size
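ARE activation measured as luciferase luminescence (Steady-Glo, 30 min RT) in AREc32_Fluc cells after 24 hr compound exposure at 37 deg C, 5% CO2; cells seeded overnight at 1000/well in OPTI-MEM, 5% FBS.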
Nrf2 inh = blocks Nrf2 signaling; A549 ARE-Fluc reporter, luciferase luminescence, 18-24 h; Potency, µM (doses to about 46 µM), for inactives: top-dose activity change, negative = inhibition, hits mostly inhibitors; actives 2.1% (n = 360,000); note: % is set by controls: 0 for no effect and ±100 for the full control effect; nearly all actives have a fitted effect of over 60% in size
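Reporter: ARE-Fluc in A549. Exposure: 18-24 h, 37 °C, 5% CO2, 5% FBS OPTI-MEM. Readouts: fluorescent cytotoxicity (CellTiter-Fluor), then luminescent Nrf2 signal after BugLite.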
ATXN viability = viability counter-screen for ATXN expression inhibitors | S2 cells (HEK-293 line with an ATXN2-luciferase reporter) viability, CellTiter-Fluor protease fluorescence, 24 h | AID 651635 | Potency, µM (top dose mostly 56.7 µM), usual class: cytotoxic | actives 0.49% (n = 400,000); note: nearly all actives have a fitted effect of over 40% in size
A549 tox = counter-screen for Nrf2 inhibitors: cytotoxicity in A549 cells | AID 504648 | actives 0.16% (n = 390,000) | A549 ARE-Fluc cells, CellTiter-Fluor viability, 18-24 h | Potency, µM (top dose mostly 46 µM), inactives show at the top dose activity change, negative = cytotoxicity, most hits filed as inhibitors; note: % is set by controls: 0 for no effect and ±100 for the full control effect
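A549 ARE_Fluc cells in 5% FBS OPTI-MEM were exposed to compounds in concentration-response for 18-24 h at 37 deg C. Viability was read by CellTiter-Fluor fluorescence (Ex 405/Em 525) after 30 min, before the luciferase read.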
ATXN2 expr inh = ATXN2 expression inhibition | AID 1745845 | Potency, µM (top dose mostly 57 µM), inactives show top-dose activity change, negative = inhibition, most hits filed as inhibitors | actives 0.72% (n = 360,000) | HEK-293 ATXN2-luciferase reporter, luminescence, 24 h; note: % is set by controls: 0 for no effect and ±100 for the full control effect; nearly all actives have a fitted effect of over 55% in size
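ATXN2-luciferase reporter cells (luciferase flanked by upstream and downstream ATXN2 gene portions) were treated 24 h at 37 °C with compounds at up to 57 uM. SteadyGlo luminescence gave expression; GF-AFC fluorescence gave viability.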
Active calls of the source: *; i = inactive; u = inconclusive; x = no result shown; ! = a repeat was not active; [ ] = another dose, or the depositor's remark. Calls come from the whole dose curve; as a rule, active = well fitted curve in the direction sought with a large enough effect; inconclusive = small, poorly fitted or top-dose-only effect, or another doubt; inactive = no such curve, though single readings can be large; an effect the other way counts as inactive or inconclusive. Potency is the fitted concentration of half-maximal effect.

SMILES	Nrf2 ARE act	Nrf2 inh	ATXN viability	A549 tox	ATXN2 expr inh
Cc1ccccc1NC1=C/C(=N\S(=O)(=O)c2cccs2)c2ccccc2C1=O	-3%	u	6.3µM*	u	7.9µM*
Cc1ccc(CNC(=O)CCS(=O)(=O)c2ccc3nc(C)sc3c2)cc1	0%	-19%	i	3%	-17%
CCOC(=O)N1CCC(NC(=O)c2ccc3c(c2)N=C(CC)c2cc(C)ccc2S3)CC1	-1%	23µM*	i	5%	u
CCOC(=O)C1=C(c2ccccc2)NC(SCC(=O)Nc2ccccc2C)=C(C#N)C1c1ccco1 (stereo not drawn)	1%	u	i	x	-7%
O=C(N/N=C\c1ccc([N+](=O)[O-])s1)c1cncc(Br)c1	-1%	16µM*	28µM*	23µM*	10µM*
CC1CCc2c(nc3nc[nH]n3c2=O)C1 (stereo not drawn)	-1%	23%	i	-5%	-11%
CC1=C(C(=O)OCc2ccc(C)cc2)C(c2cccc(F)c2F)CC(=O)N1 (stereo not drawn)	0%	23µM*	i	-1%	-15%
CCc1cccc(NS(=O)(=O)c2ccc3c(c2)n(C)c(=O)n3C)c1	2%	13µM*	i	-6%	-20%
Cc1ccc(C)c(S(=O)(=O)N2CCNCC2)c1	0%	-4%	i	7%	-7%
COc1ccccc1C(=O)NC(=O)COC(=O)CCOc1ccccc1C	0%	-2%	i	-5%	5%
COc1ccc(NC(=O)c2ccc3c(=O)n4c(nc3c2)CCCCC4)cc1	2%	-3%	i	-10%	5%
CN(C)C(=O)c1ccc(NC(=O)c2cccc(S(=O)(=O)N3CCN(Cc4ccccc4)CC3)c2)cc1	0%	18µM*	i	-4%	-15%
O=C(NCCO)c1ccc2[nH]c3ccccc3c2c1	3%	x	i	0%	4%
Cc1ccc(NC(=O)Cc2cc(C(=O)O)c3ccccc3n2)c(C)c1	4%	5.8µM*	i	u	x
CC(OC(=O)c1cccn1C)C(=O)Nc1ccc2c(c1)OCO2 (stereo not drawn)	2%	26µM*	i	1%	0%
NC1=NC(=O)/C(=C/c2ccccc2OCC(=O)Nc2ccc(F)cc2)S1	4%	2%	i	-1%	u
CCOc1ncccc1-c1nc(-c2cccs2)no1	10µM*	u	i	14%	45%
O=C(N/N=C/c1cccs1)c1cncc(Br)c1	0%	u	i	-3%	-24%[11.3 µM]
COc1ccc(CCNC(=O)Cn2cc(S(=O)(=O)Cc3cccc(Cl)c3)c3ccccc32)cc1OC	1%	21µM*	x	u	x
O=[N+]([O-])c1cc2ccccc2c(O)c1O	12%	x	i	x	x
COc1cc(OC)c(OC)cc1CNC(=O)c1cc(=O)c2ccccc2o1	u	u	i	-7%	-2%
O=C(NCc1cccs1)c1ccc(CSc2nc3cccnc3n2Cc2ccc(F)cc2)cc1	1%	18µM*	u	-19%	-32%
Cn1c(SCC(=O)c2ccc3c(c2)OCCO3)nnc1C(F)(F)F	5%	-9%	i	-6%	x
O=C(c1ccccc1)N(C(=O)c1ccccc1)c1ncnc2c1C(c1ccccc1)c1c(ccc3ccccc13)O2 (stereo not drawn)	3%	2.9µM*!	i	u	-7%
COc1ccc(CN(C(=O)Cc2c[nH]c3ccccc23)C(C(=O)NC2CCCCC2)c2ccc(C)o2)cc1 (stereo not drawn)	0%	12µM*	x	u	x
SMILES	Nrf2 ARE act	Nrf2 inh	ATXN viability	A549 tox	ATXN2 expr inh
Cc1cccc(N2CCN(C(=O)C(NS(=O)(=O)c3cccs3)c3ccccc3)CC2)c1C (stereo not drawn)	0%	9.2µM*	i	-14%	0%
CN(CC(=O)Nc1ccc(F)cc1)C(=O)C1CCN(S(=O)(=O)c2ccc3c(c2)OCCO3)CC1	0%	u	i	-1%	-4%
COc1cccc(NC(=O)c2cccc(N3C(=O)C4C5C=CC(C5)C4C3=O)c2)c1 (stereo not drawn)	0%	18µM*	i	u	-14%
O=C(NCc1ccccc1F)C1CCN(C(=O)NCc2ccccc2)CC1	0%	-12%	i	-9%	-2%
Oc1cccc2ccc(/C=C/c3cccs3)nc12	3.2µM*	x	i	0%	0%
Nc1ccc(C(=O)N/N=C\c2cc(N=Nc3cccc4ccccc34)ccc2O)cc1	4%	u	u	u	5.6µM*
CC(C)(C)OC(=O)NCCc1nnc(SCc2ccccc2Cl)o1	2%	26µM*	i	x	5%
COc1cccc(C(=O)Nc2ccc3nc(SCC(=O)N4CCOCC4)sc3c2)c1	5%	-19%	x	-13%	x
CCOC(=O)CCC(NC(=O)c1ccc(Nc2nc3ccccc3nc2C(=O)OCC)cc1)C(=O)OCC (stereo not drawn)	1%	5%	30µM*	-1%	27µM*
O=S(=O)(Nc1cccc2cccnc12)c1ccc(S(=O)(=O)N2CCCC2)cc1	u	5.2µM*	i	-10%	u
COc1ccc(CCNC(=O)[C@H](C)N2C(=O)N3CCc4c([nH]c5ccccc45)[C@@]3(C)C2=O)cc1OC	4%	16µM*	u	-18%	u
Clc1ccccc1CN1CCN(c2ncccn2)CC1	0%	-6%	i	9%	-5%
C/C(=N\Nc1nc(C)c(C)s1)c1ccc([N+](=O)[O-])cc1	7%	-13%	x	-1%	30µM*
COc1cccc(CN2C(=O)c3ccccc3C2C(=O)NCCc2ccc(OC)c(OC)c2)c1 (stereo not drawn)	0%	x	x	-2%	x
COc1ccc(CN2CCCC(c3nc(-c4ccncc4)ncc3-c3ccccc3)C2)cc1OC (stereo not drawn)	x	x	i	x	x
CNC(=O)OCc1nc(SC2CCCCO2)n(C)c1COC(=O)NC (stereo not drawn)	0%	x	i	x	9%
S=c1[nH]nc(-c2ccco2)n1/N=C/c1cccc(Cl)c1	13µM*	-3%	i	3%	-26%
CCCCn1nnnc1C(c1cc2ccccc2o1)N(CCN(C)C)Cc1ccccc1 (stereo not drawn)	11%	x	x	x	32µM*
CCOC(=O)C1=C(C)N=c2s/c(=C/c3cccc([N+](=O)[O-])c3O)c(=O)n2C1c1ccc(OC)cc1OC (stereo not drawn)	0%[9.22 µM]	u	13µM*	16µM*	-32%
Cc1ccc(C)c(CNC(=O)c2ccc3c(c2)nc2n3CCC(C)C2)c1 (stereo not drawn)	3%	x	x	0%	x
COc1ccc(C[C@H]2CN3C(=NC[C@@H]3Cc3ccc(O)cc3)N2C[C@H](C)NC(=O)c2ccc(C)c(Br)c2)cc1	-5%	u	22µM*	u	u

Source: PubChem (National Center for Advancing Translational Sciences (NCATS))
